# Source: PubChem BioAssay (Tox21)
# Results filed as inconclusive are left out. Where a call stands in place of a potency, no number is given. Calls of active or inactive are those of the source. Unless noted, calls follow the shape of the dose curve; as a rule, active = well fitted curve in the direction sought with a large enough effect in the repeat runs; inconclusive = weak or mixed curves; inactive = no such curve, though single readings can be large; an effect the other way counts as inactive or inconclusive.
# Tests used:
# [1] = qHTS assay to identify small molecule agonists of the RXR signaling pathway - cell viability counter screen (AID 1159529); also: series mostly up to about 77 µM; nearly all actives have a fitted effect of over 50% in size
# Summary of the method: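 Compounds dissolved in DMSO were pinned onto HEK 293T cells carrying a beta-lactamase reporter under RXR-alpha control and incubated 16 hr. Cytotoxicity was then quantified by CellTiter-Glo luminescence.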
# [2] = qHTS assay to identify small molecule antagonists of the retinoid acid receptor (RAR) signaling pathway - cell viability counter screen (AID 1159551); also: nearly all actives have a fitted effect of over 35% in size
# Summary of the method: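 Retinol-stimulated (1 uM final) C3RL4 cells, compound 6 h, 37 C; readout CellTiter-Glo luminescence (ATP) after 30 min RT incubation.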
# [3] = qHTS assay to identify small molecule agonists of the retinoic acid receptor (RAR) signaling pathway (AID 1159553)
# Summary of the method: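 Reporter readout comes from luciferase under RARE control in C3RL4 cells; compound exposure lasts 6 hr at 37 C in 5% CO2, and luminescence is recorded following a 30 min room-temperature incubation with reagent.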
# [4] = qHTS assay to identify small molecule antagonists of the retinoic acid receptor (RAR) signaling pathway (AID 1159552; also: nearly all actives have a fitted effect of over 50% in size; also: potency is read from the fitted curve at half-maximal effect)
# Summary of the method: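 Test chemicals and DMSO controls were pin-transferred onto C3RL4 cells a day after seeding; retinol (1 uM final) followed at once. Luminescent reporter output was quantified after 6 hr of co-incubation and 30 min with detection reagent.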
# [5] = qHTS assay to identify small molecule antagonists of the estrogen related receptor (ERR) signaling pathway - cell viability counter screen (AID 1224818);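 also: series mostly up to about 46 µM; viability measured after 17.5 h of compound exposure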
# Summary of the method: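 After a 6 h pre-incubation, ERR cells were dosed by pin tool with compounds, positive/negative controls or DMSO alone. Following 17.5 h at 37 C and 30 min with CellTiter-Fluor, fluorescence was recorded.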
# [6] = qHTS assay to identify small molecule antagonists of the estrogen related receptor (ERR) signaling pathway (AID 1224819;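 also: luminescence from an ERR-driven luciferase reporter measured with One-Glo reagent; series mostly up to about 46 µM; nearly all actives have a fitted effect of over 50% in size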)
# Summary of the method: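 Luminescence readout (One-Glo, 30 min, RT) of ERR cell line after 18 h compound exposure at 37 C; cells seeded 2,000/well, pre-incubated 6 h, compounds pinned from DMSO stocks.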
# [7] = qHTS assay to identify small molecule agonists of the estrogen related receptor (ERR) signaling pathway (AID 1224820)
# Summary of the method: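 ERR reporter cells (NTP line) plated 2,000/well, incubated 6 h at 37 C/5% CO2, then pinned with compounds in DMSO and held 18 h at 37 C. One-Glo added; luminescence read after 30 min at room temperature.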
# [8] = system: estrogen-related receptor alpha (ERRalpha) with PGC-1alpha coactivator, human; assay: qHTS assay to identify small molecule antagonists of the estrogen related receptor signaling pathway with the pleiotropic PPARgamma coactivator (PGC) (AID 1224821; calls by dose curve;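 also: series mostly up to about 46 µM; lower luminescence signal means antagonism of PGC/ERR signalling; nearly all actives have a fitted effect of over 50% in size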)
# Summary of the method: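 Cells engineered for PGC/ERR signalling (line from NTP) were plated 6 h at 37 C/5% CO2, then exposed to DMSO-dissolved compound for 18 h at 37 C. Luciferase activity was read by One-Glo luminescence after 30 min at room temperature.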
# [9] = qHTS assay to identify small molecule antagonists of the estrogen related receptor signaling pathway with the pleiotropic PPARgamma coactivator (PGC) cell viability counter screen (AID 1224822;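 also: series mostly up to about 46 µM; viability read after 17.5 h compound exposure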)
# Summary of the method: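 PGC/ERR cells were plated at 2,000 per well and allowed 6 h to settle before compound addition. Following 17.5 h at 37 C, CellTiter-Fluor reagent was added and fluorescence was read 30 min later.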
# [10] = qHTS assay to identify small molecule agonists of the estrogen related receptor signaling pathway with the pleiotropic PPARgamma coactivator (PGC) (AID 1224823)
# Summary of the method: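 PGC/ERR reporter cells were seeded, rested 6 h at 37 C/5% CO2, then exposed to compounds in DMSO by pin transfer for 18 h at 37 C. Luciferase activity was read as luminescence after One-Glo reagent and 30 min at room temperature.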
smiles,measurement,setting,value
CC[C@@H]1C[C@H](N(Cc2cc(C(F)(F)F)cc(C(F)(F)F)c2)C(C)=O)c2cc(C(F)(F)F)ccc2N1C(=O)OC(C)C,Potency,[1],inactive
same,Potency,[2],inactive
same,Potency,[3],inactive
C=CC(=O)OCC(C)OCC(C)OCC(C)OC(=O)C=C (stereo unspecified),Potency,[1],inactive
same,Potency,[4],61.1 µM (active)
CC(C)(C)c1cc(CCC(=O)OCC(COC(=O)CCc2cc(C(C)(C)C)c(O)c(C(C)(C)C)c2)(COC(=O)CCc2cc(C(C)(C)C)c(O)c(C(C)(C)C)c2)COC(=O)CCc2cc(C(C)(C)C)c(O)c(C(C)(C)C)c2)cc(C(C)(C)C)c1O,Potency,[1],inactive
same,Potency,[2],inactive
same,Potency,[3],inactive
CCOc1cc(OCC)c(C(=O)CCC(=O)O)cc1OCC,Potency,[1],inactive
same,Potency,[2],inactive
same,Potency,[3],inactive
O=C1[C@H](CC[C@H](O)c2ccc(F)cc2)[C@@H](c2ccc(O)cc2)N1c1ccc(F)cc1,Potency,[1],inactive
same,Potency,[2],inactive
same,Potency,[3],inactive
NC(N)=N/N=C/c1c(Cl)cccc1Cl,outcome,[5],inactive
same,outcome,[6],inactive
same,outcome,[7],inactive
same,outcome,[8],inactive
same,outcome,[9],inactive
same,outcome,[10],inactive
O=C(c1ccccc1)c1ccc2n1CCC2C(=O)O (stereo unspecified),outcome,[5],inactive
same,outcome,[9],inactive
C=Cc1c(C)c2cc3[nH]c(cc4nc(cc5nc(cc1[nH]2)C(C)=C5CCC(=O)O)C(CCC(=O)O)=C4C)c(C)c3C=C,outcome,[7],inactive
same,outcome,[10],inactive
Cc1ccc2c(ccc3ccccc32)c1,Potency,[2],inactive
same,Potency,[4],inactive
C[C@H](CCC(=O)O)[C@H]1CC[C@H]2[C@@H]3[C@H](O)C[C@@H]4C[C@H](O)CC[C@]4(C)[C@H]3CC[C@]12C,Potency,[2],inactive
same,Potency,[3],inactive
O=C(O)Cn1c(C(=O)Nc2nc(-c3ccccc3Cl)cs2)cc2ccccc21,Potency,[2],inactive
same,Potency,[4],inactive
same,Potency,[3],inactive
